Screening data (PubChem BioAssay)
T cruzi growth-1: blocks T. cruzi growth in NIH3T3 culture. inhibition, % at 8.34 µM. T. cruzi beta-gal in NIH3T3, GalScreen luminescence, 90 h. 77,000 compounds, 5.9% hits;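 active = mean inhibition above about 93%, with at least 55% of replicates each passing it, limit read from the data, passing the limit was not always enough; inconclusive = only one of those two conditions holds; inactive = neither condition holds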
C diff growth: C. difficile growth inhibition; Clostridium difficile clinical isolate growth, OD600, 24 h; hits give low values; growth activity, negative = inhibition, % at 16 µg/mL (by protocol); 86,000 compounds, 0.25% hits;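 active = mean growth activity at or below -80% and every replicate also at or below -80%; inconclusive = mean at or below -80% but some replicate above -80%; inactive = mean growth activity above -80%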;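 also: 0% = DMSO wells and -100% = levofloxacin 16 µg/mL wells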
Pf Dd2 inh: P. falciparum Dd2 growth inhibition; AID 1159554; SYBR Green, 72 h; hits give low values; activity change, % at 10 µM; 94,000 compounds, 2.3% hits; in the data active = activity change below about -80%; inconclusive = no clear call, values can overlap the other calls
T cruzi growth-2: inhibitors of T. cruzi proliferation; inhibition, % at 8.35 µM; 5,600 compounds, 72% hits; AID 651739; shares compounds with T cruzi growth-1; T. cruzi beta-gal in NIH3T3, GalScreen luminescence, 90 h;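 active = mean replicate inhibition above about 95% and at least 55% of replicates individually reaching it, limit read from the data; inconclusive = only one of the two criteria is met; inactive = neither criterion is met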
T cruzi growth-3: blocks T. cruzi growth in NIH3T3 host cells; shares compounds with T cruzi growth-1; T. cruzi beta-gal in NIH3T3, GalScreen luminescence, 90 h; inhibition, % at 2.09 µM; 5,600 compounds, 21% hits; AID 651740;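 active = mean inhibition above about 95%, with at least 55% of replicates also reaching it, limit read from the data; inconclusive = meets just one of the two conditions; inactive = meets neither condition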;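 also: plate controls were neutral control median for no effect and positive control median for full effect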
3T3 cytotox: NIH/3T3 (mouse) viability loss | shares compounds with T cruzi growth-1 | 5,600 compounds, 14% hits | NIH/3T3 viability, CellTiter-Glo ATP luminescence, 90 h | cytotoxicity (signal decrease), % at 8.35 µM;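 active = mean signal decrease across replicates above about 35% based on untreated-well scatter, with enough replicates individually passing, limit read from the data; inconclusive = no rule stated though some were filed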;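 also: 0% = median of neutral control wells and 100% = median of positive control wells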
NIH3T3 tox 2: cytotoxicity in mouse NIH/3T3 fibroblasts; shares compounds with T cruzi growth-1; NIH/3T3 viability, CellTiter-Glo ATP luminescence, 90 h; inhibition, % at 24.9 µM; 5,600 compounds, 56% hits; AID 651744;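 active = mean loss of cell viability signal at or above a set limit, and enough replicates individually reaching it; inconclusive = meets only the mean limit or only the replicate share; inactive = meets neither condition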;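 also: 0% = median of neutral control wells and 100% = median of positive control wells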
Active calls of the source: *; ? = inconclusive; nt = no result shown. In the library only some 6.8% were active in any assay of this set; here they are far more common.

SMILES | T cruzi growth-1 | C diff growth | Pf Dd2 inh | T cruzi growth-2 | T cruzi growth-3 | 3T3 cytotox | NIH3T3 tox 2
COc1ccc2c3c([nH]c2c1)[C@@H](CO)N(Cc1ccccc1)CC31CCN(S(C)(=O)=O)CC1 | nt | -2.4 | -51.5 | nt | nt | nt | nt
O=C(NC[C@@H]1CC[C@@H]2[C@@H](CN2C(=O)NC2CCCC2)O1)c1ccc2c(c1)OCO2 | nt | -0.6 | 18.9 | nt | nt | nt | nt
C[C@H](CO)N1C[C@H](C)[C@H](CN(C)C(=O)Nc2ccc(C(F)(F)F)cc2)OCCCC[C@H](C)Oc2ccc(NS(=O)(=O)c3ccc(F)cc3)cc2C1=O | 89.0 | 1.2 | -32.8 | nt | nt | nt | nt
C[C@@H]1CN([C@H](C)CO)S(=O)(=O)c2ccc(-c3cccc(F)c3)cc2O[C@H]1CN(C)S(=O)(=O)c1ccccc1 | ? | 1.1 | -15.6 | 91.9 | 51.5 | 65.3* | 40.9*
COc1ccc2c3c([nH]c2c1)[C@@H](CO)N(S(C)(=O)=O)CC31CCN(C(=O)Nc2ccccc2)CC1 | nt | -9.1 | -51.2 | nt | nt | nt | nt
C[C@H](CO)N1C[C@H](C)[C@@H](CN(C)Cc2ccccn2)Oc2ncc(-c3ccc(F)cc3)cc2C1=O | 48.3 | -1.2 | -5.1 | nt | nt | nt | nt
C[C@@H]1CCCCO[C@H](CN(C)S(=O)(=O)c2cccs2)[C@@H](C)CN([C@H](C)CO)C(=O)c2cc(NC(=O)Nc3ccc4c(c3)OCO4)ccc2O1 | 33.2 | 4.4 | -74.2 | nt | nt | nt | nt
CNC[C@@H]1OCc2cn(nn2)CCCC(=O)N([C@@H](C)CO)C[C@@H]1C | 3.7 | 1.9 | -12.5 | nt | nt | nt | nt
C[C@@H]1CN([C@H](C)CO)C(=O)c2cc(NC(=O)Nc3ccc(F)cc3)ccc2O[C@@H](C)CCCCO[C@H]1CN(C)S(=O)(=O)c1cccs1 | 33.4 | 5.1 | -71.5 | nt | nt | nt | nt
Cc1cccc(-c2ccc([C@H]3[C@@H](CO)N4CCCCN(S(=O)(=O)c5ccccc5C)C[C@H]34)cc2)c1 | 75.3 | -9.5 | -72.7 | nt | nt | nt | nt
CCCN1[C@@H]2c3ccc(-c4cccc(F)c4)c(=O)n3C[C@@H]2[C@@H](CO)[C@@H]1C(=O)N[C@@H](C)c1ccccc1 | 93.9 | 13.6 | nt | nt | nt | nt | nt
COc1ccc(NC(=O)Nc2ccc3c(c2)C(=O)N([C@H](C)CO)C[C@H](C)[C@@H](CN(C)C(=O)Nc2cccc4ccccc24)OCCCC[C@H](C)O3)cc1 | 35.1 | -0.1 | -15.4 | nt | nt | nt | nt
CO[C@H]1CN(C)C(=O)c2cc(NC(C)=O)ccc2OC[C@H](C)N(Cc2nccs2)C[C@@H]1C | -83.4 | -0.4 | 13.2 | nt | nt | nt | nt
C[C@H](CO)N1C[C@H](C)[C@H](CN(C)S(=O)(=O)c2ccc(F)cc2)OCCCC[C@H](C)Oc2ccc(NC(=O)Nc3ccc4c(c3)OCO4)cc2C1=O | 105.6* | 0.5 | -39.1 | 109.4* | 73.1 | -2.8 | 19.0
C[C@H]1CCCCO[C@H](CN(C)C(=O)Nc2ccc(C(F)(F)F)cc2)[C@@H](C)CN([C@@H](C)CO)C(=O)c2cc(NS(C)(=O)=O)ccc2O1 | 96.6* | 4.5 | -45.2 | 112.9* | 34.7 | 12.0 | 51.0*
O=C(C[C@@H]1CC[C@@H]2[C@H](COC[C@H](O)CN2C(=O)c2ccccc2)O1)NC1Cc2ccccc2C1 | -5.2 | nt | 1.6 | nt | nt | nt | nt
C[C@H](CO)N1C[C@H](C)[C@@H](CN(C)Cc2ccccc2)Oc2c(NC(=O)Nc3ccc(C(F)(F)F)cc3)cccc2C1=O | 29.8 | 12.6 | -7.4 | nt | nt | nt | nt
C[C@H](CO)N1C[C@H](C)[C@H](CN(C)C(=O)Nc2ccccc2)Oc2ncc(-c3cccc(C(F)(F)F)c3)cc2C1=O | 91.5 | 17.5 | -25.5 | nt | nt | nt | nt
Cc1noc(C)c1NC(=O)Nc1cccc2c1O[C@@H](CN(C)C(=O)NC1CCCCC1)[C@H](C)CN([C@H](C)CO)C2=O | 20.8 | 0.2 | 19.8 | nt | nt | nt | nt
C=CCN1C(=O)[C@@]2(O[C@@H](CCO)[C@H]([Si](C)(C)c3ccc(OC)cc3)[C@H]2C)c2cc(N3CCCCC3=O)ccc21 | nt | 6.8 | nt | nt | nt | nt | nt
O=C(NCc1ccc(F)cc1)[C@H]1[C@H](CO)[C@H]2Cn3c(ccc(C4=CCCCC4)c3=O)[C@@H]1N2 | -132.1 | -5.3 | nt | nt | nt | nt | nt
CCCN(C)C[C@@H]1Oc2cc(C#Cc3ccccc3F)ccc2S(=O)(=O)N([C@@H](C)CO)C[C@H]1C | ? | 1.6 | -48.2 | 107.0* | 79.2 | 11.3 | 104.8*
C[C@@H]1CCCCO[C@H](CN(C)C(=O)Nc2cccc3ccccc23)[C@@H](C)CN([C@H](C)CO)C(=O)c2cc(NS(=O)(=O)c3ccc(Cl)cc3)ccc2O1 | 88.5 | -11.9 | -49.4 | nt | nt | nt | nt
